This note sets out measurements from the supplement of paper PMC10338343.

Test [1] has as its system MILI (PIWIL2) piRISC loaded with L1MC piRNA (26 nt). Description: pre-steady-state target cleavage rate (min^-1); guide: L1MC piRNA 5'p-UAACUAAAUACUAUGCAAGCUGUAGG; higher = faster piRNA-guided slicing of the target. In outline:
(§1)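 A transcribed, DNA-blocked target RNA library […] was incubated at 33 °C for 0–8 or 0–960 min with 1 nM active affinity-purified piRISC carrying one synthetic guide, in HEPES–potassium acetate buffer with or without 500 nM GTSF1 partner protein. Uncleaved targets were then sequenced and normalised to depth and to weakly complementary targets. Data from three trials were pooled, with k3 capped at 0.0001 min^-1, and a burst-and-steady-state fit yielded the pre-steady-state cleavage rate.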

Test [2] has as its system EfPiwi piRISC loaded with L1MC piRNA (26 nt). Description: pre-steady-state target cleavage rate (min^-1); auxiliary factor: 500 nM Ephydatia muelleri Gtsf1; guide: L1MC piRNA 5'p-UAACUAAAUACUAUGCAAGCUGUAGG; MIWI and MILI are mouse PIWI proteins and EfPiwi is from a freshwater sponge; tags in brackets are library labels; higher = faster piRNA-guided slicing of the target. In outline: as §1
[3] abbreviates: auxiliary factor: 500 nM mouse GTSF1.
The mark [4] stands for this setting: auxiliary factor: none (no GTSF1).

± gives the standard deviation.

On to UCCUGGAUCAGCUUGCAUAGUAGUUUAGUUA, for which the results for the “pre-steady-state target cleavage rate” value in test [1] (setting [3]), in test [1] (setting [4]) and in test [2] were 0.216 ± 0.02, 0.00969 ± 0.0027 and 0.0107 ± 0.0033, respectively.
For UCCUGCUACAGCUUGGAUAGUAUUUAGUAA the same measures were 0.214 ± 0.032, 0.00334 ± 0.0025 and 0.00465 ± 0.0017.
Consider UCCUGGAACAGGUAGCAUAGUAUUUAGUUA, for which the “pre-steady-state target cleavage rate” value in test [1] (setting [3]) was found to be 0.209 ± 0.016; in test [1] (setting [4]) it was 0.00531 ± 0.0016; in test [2], 0.00892 ± 0.0028.
The corresponding values for UCCUGGUUCAGCUUGCAUUGUAUUUAGUUA are 0.191 ± 0.023, 0.0105 ± 0.0029 and 0.0223 ± 0.007.
Consider UCCUGGUACAGCUUGCGUAGUAUUUAGUUA, for which the entries for the “pre-steady-state target cleavage rate” value in test [1] (setting [3]), in test [1] (setting [4]) and in test [2] were 0.219 ± 0.021, 0.014 ± 0.004 and 0.0273 ± 0.0095, respectively.
For UCCUGGAUGAGGUUGCAUAGUAAUUAGUUA the same measures were 0.117 ± 0.032, 0.00411 ± 0.0022 and 0.00522 ± 0.003.
For UCCUCCUACAGGUUGCAUAGUAUUUUGUUA the same measures were 0.137 ± 0.021, 0.00378 ± 0.0021 and 0.00418 ± 0.0015.
UCCUGGAACAGCUUGCAUGGUAUUUAGUUA: the “pre-steady-state target cleavage rate” value in test [1] (setting [3]) was determined as 0.283 ± 0.022; in test [1] (setting [4]) it was 0.00826 ± 0.0025; in test [2] it was 0.0141 ± 0.0045.
For UCCUGCUACAGCUUGCAUAGUAUUCUAGUUA the same measures were 0.26 ± 0.038, 0.00709 ± 0.0024 and 0.0043 ± 0.002.
For UCCUCCUACAGCCUGCAUAGUAUUUAGUUA the same measures were 0.287 ± 0.018, 0.0111 ± 0.0024 and 0.0698 ± 0.018.
For UCCUGGACCAGCUUGCAUAGUAUUUAGUUA the same measures were 0.246 ± 0.02, 0.00604 ± 0.0027 and 0.159 ± 0.037.
In the case of UCCUGGUACAGCUAGCUUAGUAUUUAGUUA, the “pre-steady-state target cleavage rate” value in test [1] (setting [3]) was determined as 0.248 ± 0.023; in test [1] (setting [4]), 0.00768 ± 0.0025; in test [2], 0.00544 ± 0.0027.
For UCCUGCUACAGAUUGCAUAGUAUUUAGUUA the same measures were 0.299 ± 0.015, 0.0107 ± 0.0034 and 0.0138 ± 0.0034.
As for UCCUGCAACAGCUUGCAUAGUAUAUAGUUA, the “pre-steady-state target cleavage rate” value in test [1] (setting [3]) worked out at 0.36 ± 0.038; in test [1] (setting [4]) it was 0.00582 ± 0.0026; in test [2] it was 0.00844 ± 0.0024.
For UCCUGGAAGAGCUUGCAUAGUUUUUAGUUA the same measures were 0.0486 ± 0.011, 0.004 ± 0.0023 and 0.00316 ± 0.003.
The corresponding values for UCCUCCUACAGCUUGCAUUGUUUUUAGUUA are 0.0161 ± 0.0055, 0.0039 ± 0.002 and 0.00277 ± 0.0025.
For UCCUGGAUCCAGCUUGCAUAGUAUUUAGUUA the same measures were 0.3 ± 0.017, 0.00437 ± 0.003 and 0.126 ± 0.022.
Regarding UCCUGGAUGUCCUUGCAUAGUAUUUAGUUUA, the figures for the “pre-steady-state target cleavage rate” value in test [1] (setting [3]), in test [1] (setting [4]) and in test [2] were 0.104 ± 0.015, 0.00891 ± 0.0035 and 0.00634 ± 0.003, respectively.
For UCCUGCUACAGCAUGCAUAGUAUUUUGUUA the same measures were 0.167 ± 0.029, 0.00333 ± 0.0032 and 0.00422 ± 0.002.
The corresponding values for UCCUGCUACAGCUUGGAUAGUAUUAAGUUA are 0.198 ± 0.031, 0.00579 ± 0.002 and 0.0066 ± 0.0018.
For UCCUCCUACAGCUUUCAUAGUAUUUAGUUA the same measures were 0.213 ± 0.017, 0.00664 ± 0.002 and 0.00691 ± 0.0022.
On to UCCUGCUAGAGGUUGCAUAGUAUUUAGUUA, for which the “pre-steady-state target cleavage rate” value in test [1] (setting [3]) worked out at 0.2 ± 0.011; in test [1] (setting [4]), 0.0085 ± 0.0026; in test [2], 0.00977 ± 0.0027.
The corresponding values for UCCUGGAUGUCGAUGCAUAUUAUUUAGUUA are 0.016 ± 0.0043, 0.00389 ± 0.0019 and 0.0047 ± 0.0036.
The corresponding values for UCCUGGAUGUCCUUGCAUAGUAUUUAGUA are 0.0747 ± 0.012, 0.00356 ± 0.0024 and 0.00759 ± 0.0039.
